# Compound activity deposited in PubChem by several laboratories.
# CRFR2-BP antag = blocks CRF-induced signaling of the CRF-BP/CRF-R2 complex. HEK293 CRF-R2/CRF-BP, CRF-induced calcium fluorescence. inhibition, % at 11.8 µM. actives 0.59% (n = 350,000). AID 588475;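 active means inhibition of the ligand-induced calcium signal above about 50% at the single tested concentration, limit read from the data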
# ANO1 block = mouse TMEM16A channel inhibition, primary screen. Q8BHY3. HEK293 TMEM16A/YFP iodide influx fluorescence, ionomycin. normalized B-score (activity score, 25-100; higher = stronger inhibition) at 10 µM. actives 1.2% (n = 310,000). AID 588511;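 active means ratio plate-corrected score three or more library SD toward inhibition, starting fluorescence score within five deviations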;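 further: score derived from kinetic fluorescence span divided by baseline fluorescence per well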
# Target sequence (Q8BHY3 whole entry, looked up): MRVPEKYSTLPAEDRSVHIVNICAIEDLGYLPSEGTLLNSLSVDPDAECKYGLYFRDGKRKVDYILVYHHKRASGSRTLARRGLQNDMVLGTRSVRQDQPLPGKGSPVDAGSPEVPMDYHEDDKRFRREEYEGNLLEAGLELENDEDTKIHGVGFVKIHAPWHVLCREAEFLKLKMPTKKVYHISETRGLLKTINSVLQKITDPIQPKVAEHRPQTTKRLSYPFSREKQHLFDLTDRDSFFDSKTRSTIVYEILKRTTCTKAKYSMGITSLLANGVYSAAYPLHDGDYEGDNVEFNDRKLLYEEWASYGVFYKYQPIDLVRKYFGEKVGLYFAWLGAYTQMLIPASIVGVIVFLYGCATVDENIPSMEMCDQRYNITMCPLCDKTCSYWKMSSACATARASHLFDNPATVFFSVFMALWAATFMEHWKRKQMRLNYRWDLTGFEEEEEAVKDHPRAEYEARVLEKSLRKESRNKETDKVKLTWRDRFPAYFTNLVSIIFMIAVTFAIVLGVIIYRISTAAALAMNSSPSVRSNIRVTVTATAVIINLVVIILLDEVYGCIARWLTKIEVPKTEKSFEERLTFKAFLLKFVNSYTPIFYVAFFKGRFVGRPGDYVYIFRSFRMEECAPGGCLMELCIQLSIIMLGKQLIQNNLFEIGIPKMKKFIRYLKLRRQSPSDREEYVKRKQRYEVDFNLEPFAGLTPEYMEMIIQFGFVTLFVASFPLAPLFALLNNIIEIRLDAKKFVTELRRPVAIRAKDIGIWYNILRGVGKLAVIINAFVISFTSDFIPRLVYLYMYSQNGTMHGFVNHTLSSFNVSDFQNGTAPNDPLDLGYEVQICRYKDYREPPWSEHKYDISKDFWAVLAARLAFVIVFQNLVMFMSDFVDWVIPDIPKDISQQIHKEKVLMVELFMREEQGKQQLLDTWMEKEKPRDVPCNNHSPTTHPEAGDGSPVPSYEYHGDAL
# MPTP inh = permeability transition pore inhibition; isolated mouse mitochondria, Ca2+ swelling absorbance, 30 min; inhibition, % at 10 µM; actives 1.4% (n = 360,000); AID 602449;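 active means inhibition of 50% or more, scaled per plate between neutral and stimulator controls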;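 further: 0% = DMSO wells given calcium and 100% = 1 mM EGTA wells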
# CRFBP-R2 agonist = CRF-BP/CRF-R2 complex agonism. HEK293 CRF-R2/CRF-BP, calcium dye fluorescence (FLIPR); percent of saturating CRF peptide response. activation, % at 13.2 µM. actives 0.46% (n = 350,000). AID 588473;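 active means activation of at least 50%, plus an integration ratio under a set limit after plate pattern correction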;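 further: plate controls were neutral control wells without compound for no effect and CRF at EC100 for full effect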
# ANO1 activ = activates or potentiates the mouse TMEM16A chloride channel | B-score at 10 µM | Q8BHY3 | HEK293 TMEM16A/YFP-H148Q/I152L, iodide quench fluorescence; active compounds read low | AID 623877 | actives 0.3% (n = 340,000);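 active means fluorescence-ratio B-score plate-corrected deviation score at least 3 library SD below zero, with starting fluorescence score within 5 deviations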;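 further: channel opened by trigger with iodide after compound preincubation; score built on the fluorescence ratio of max minus min over baseline; more negative score means more quench and so TMEM16A activation or potentiation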
# NR3A LBD binder = NR3A (human) ligand-binding domain modulation | NR3A LBD differential scanning fluorimetry, Tm shift; 0% = protein alone, 100% = glycine-bound protein | Tm shift relative to glycine control, % at 25 µM | actives 2.5% (n = 340,000) | AID 1259313;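 active means melting temperature shift of at least 10% of the positive control shift, at one fixed dose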
# MPTP counter = membrane potential counter-screen of mitochondrial pore inhibitors | shares compounds with MPTP inh | isolated mitochondria, Rhodamine 123 fluorescence | inhibition, % at 10 µM | actives 78% (n = 5,000) | AID 624504; in the data active means inhibition above about 22%;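 further: 0% = DMSO vehicle and 100% = positive control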
# MPTP abs DR = MPTP inhibition, dose response swelling confirmation; shares compounds with MPTP inh; isolated mitochondria swelling, absorbance; IC50, µM; actives 58% (n = 780); AID 651561; in the data active means IC50 below about 20 µM
# MPTP counter DR = MPTP inhibitor counter-screen activity, dose response | shares compounds with MPTP inh | isolated mitochondria counterscreen, fluorescence read-out | IC50, µM | actives 49% (n = 780) | AID 651564; in the data active means IC50 below about 80 µM
# * hit, by the source's call; i = inactive; . = no result given. The list is not random: actives were taken first. Their share in the collection is about 5.1%.
SMILES,CRFR2-BP antag,ANO1 block,MPTP inh,CRFBP-R2 agonist,ANO1 activ,NR3A LBD binder,MPTP counter,others
O=C(Nc1cccc(Cl)c1)Nc1ccc2c(c1)OCO2,1,i,100*,2,i,33*,85*,
O=C(Nc1ccc2ccccc2c1)c1ccccc1Cl,3,.,0,0,.,.,.,
CCc1nc2ccc(C(=O)NCCCn3ccnc3)cn2c1N(C)C(=O)C1CCCCC1,.,.,0,.,.,.,.,
CC(=O)Nc1ccc(C(=O)OCC(=O)Nc2ccccc2Sc2ccccc2)cc1,3,i,1,1,i,-11,.,
C[C@@H]1Cn2cnc(C(=O)N[C@@H](Cc3c[nH]c4ccccc34)C(=O)OC(C)(C)C)c2C(=O)N1,1,.,-2,6,.,.,.,
Cc1c(N(C)S(=O)(=O)c2ccc(Cl)c(C(=O)NCC(C)(C)N3CCOCC3)c2)c(=O)n(-c2ccccc2)n1C,-4,.,-2,1,i,0,.,
Cc1ccc(/C=N/NC(=O)CCCOc2ccc(Cl)cc2Cl)cc1[N+](=O)[O-],11,i,24,-1,i,9,.,
COc1ccc(S(=O)(=O)Nc2ccc(C)c(S(=O)(=O)N3CCOCC3)c2)cc1[N+](=O)[O-],12,.,0,-1,i,0,.,
O=C(Nc1ccc(C(F)(F)F)cc1)c1ccc2nc[nH]c2c1,-6,i,80*,-2,i,6,93*,
O=C(Nc1ccc2ccccc2c1)c1ccccc1O,6,i,98*,18,i,20*,92*,
O=C(Nc1ccc(F)cc1)c1cccnc1NCCc1ccccc1,-10,i,-16,0,i,5,.,
c1ccc2c(c1)ccc1[nH]c3c(c12)CCCC3,1,.,3,2,i,0,.,
O=C(c1ccc(S(=O)(=O)c2ccccc2Cl)c([N+](=O)[O-])c1)N1CCCCCC1,-14,i,79*,0,i,12*,49*,
O=C(Nc1ccc(Cl)cc1)N[C@@H]1c2c(ccc3ccccc23)OC[C@@H]1CO,-26,i,93*,3,i,26*,74*,
CCOc1ccc2c(c1)sc1nc(C(=O)OC)cc(=O)n12,10,i,2,-2,i,-2,.,
COc1cccc(N(C(=O)c2sc(C)nc2C)C(C(=O)NCC2CCCO2)c2ccccc2)c1 (stereo unspecified),-19,i,-2,-2,i,1,.,
O=C(Cc1nc2ccccc2[nH]1)c1cccc([N+](=O)[O-])c1,-5,i,91*,5,i,-1,79*,
O=C(Nc1cccc(S(=O)(=O)Nc2ccccc2Cl)c1)c1ccc(Cl)nc1,-8,i,62*,-1,i,-11,56*,
CNC(=O)Nc1cc(C(F)(F)F)cc(C(F)(F)F)c1,13,i,64*,-2,i,-1,94*,
COc1ccc(CCNC(=O)Nc2cccc([N+](=O)[O-])c2)cc1,20,i,85*,0,i,6,83*,
Cc1nc(N2CCCCC2C)c2c(C)c(C(=O)Nc3cccc(C(F)(F)F)c3)sc2n1 (stereo unspecified),-26,i,70*,2,i,4,41*,
C=C(C)C1CC=C(C)/C(=N/NC(=O)CNc2ccc(C)cc2C)C1 (stereo unspecified),-25,i,1,0,i,4,.,
O=[N+]([O-])c1ccc(N/N=C\c2ccccc2OCc2ccccc2)cc1,-43,i,97*,13,i,20*,76*,
N#Cc1ccsc1NC(=O)COC(=O)c1ccc(NC(N)=O)cc1,-11,i,2,0,i,-2,.,
COc1ccc(CNC(=O)CN(C)S(=O)(=O)c2ccc(Br)s2)cc1,0,i,1,0,i,0,.,
SMILES,CRFR2-BP antag,ANO1 block,MPTP inh,CRFBP-R2 agonist,ANO1 activ,NR3A LBD binder,MPTP counter,others
COc1cc(Cl)cc2c1Sc1ccccc1/C2=C/CCN(C)C,-40,i,82*,1,i,0,-4,
Cc1ccc(S(=O)(=O)C(C#N)c2nc3ccccc3nc2N2CCN(C)CC2)cc1C (stereo unspecified),-17,i,-2,20,i,-2,.,
COc1ccccc1CNc1nc(NCc2ccc3occc3c2)c2sccc2n1,.,.,72*,.,.,.,99*,
Cn1nc(CC(=O)Nc2ccc3c(c2)CCC3)c2ccccc2c1=O,2,.,95*,1,i,0,78*,
N/C(=N\OC(=O)c1ccccc1F)c1cccc([N+](=O)[O-])c1,8,i,-1,-1,i,-17,.,
COc1ccc(C=C(c2nc3ccccc3s2)c2nc3ccccc3s2)cc1O,38,i,1,3,i,0,.,
CC(C)COCC(CN(Cc1ccccc1)c1ccccc1)N1CCCC1 (stereo unspecified),-44,i,92*,1,i,0,-5,MPTP abs DR=14*;MPTP counter DR=44*
O=C(Nc1cccc(Cl)c1)C1=Cc2cc(Cl)ccc2OC1,-9,i,95*,4,i,20*,110*,
O=C(OCC(=O)N1CCOCC1)c1ccc(Cl)cc1[N+](=O)[O-],-11,i,-2,-1,i,0,.,
CCCc1cc(=O)[nH]c(SCC(=O)Nc2ccc3ccccc3c2)n1,-2,.,1,0,i,2,.,
CCN1CCN(c2ncc(C(=O)Nc3c(F)cc(F)cc3Br)c3ccccc23)CC1,-3,i,70*,-1,i,-1,-6,MPTP abs DR=7.9*;MPTP counter DR=>80
COc1ccccc1-c1ncn(Cc2cccc(-c3ccccc3)c2)c1CC(C)C,.,.,20,.,.,.,.,
Cc1ccc(C)n1NC(=O)c1cccs1,-3,i,8,0,i,-1,.,
Nc1nc(Cl)cc(N2CCC(c3cc(-c4ccc(Cl)cc4)n[nH]3)CC2)n1,-31,100*,98*,1,i,17*,90*,
O=C(CSc1nnnn1C1CCCCC1)Nc1ccccc1F,33,i,0,-1,i,0,.,
CC1CCN(CCCNC(=O)c2ccc3c(=O)n(Cc4ccc(Cl)cc4)c(=S)[nH]c3c2)CC1,-21,i,95*,2,i,-7,-22,
COC(=O)c1cc(Cl)c(NC(=O)/C=C/c2ccc(Cl)cc2Cl)cc1OC,-21,i,83*,8,i,4,3,MPTP abs DR=i;MPTP counter DR=4.4*
